According to PubChem BioAssay (NCATS):
Records with an inconclusive call do not appear. Where a call stands in place of a potency, no number is given. Activity calls are given as the source filed them. The call rests on the fitted dose curve; in most records, active means well fitted curve in the direction sought with a large enough effect; inconclusive means small, poorly fitted or top-dose-only effect, or another doubt; inactive means no such curve, though single readings can be large; an effect the other way counts as inactive or inconclusive.

Columns and labels:
[1] = qHTS of pediatric cancer cell lines to identify multiple opportunities for drug repurposing: Confirmatory screen for SK-N-MC cells (AID 1347111); conditions: SK-N-MC cell viability; series mostly up to 45.9 µM;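 further: cells exposed to compound for 48 h before the readout; nearly all actives have a fitted effect of over 70% in size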
Summary of the method: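 Metabolically active cells were quantified by ATP-dependent luminescence (CellTiter-Glo, 15 min at room temperature) following 48 h treatment. Cells had been plated at 500-1,000 per well and settled for 5 h beforehand.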

[2] = qHTS of pediatric cancer cell lines to identify multiple opportunities for drug repurposing: Confirmatory screen for BT-37 cells (AID 1347117); conditions: BT-37 pediatric cancer cells, viability; series mostly up to 45.9 µM; further: nearly all actives have a fitted effect of over 55% in size
Summary of the method: (§1)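 Cells (500-1,000/well) in growth media were settled 5 h at 37 degrees C, then given compounds for 48 h. Viability was read as CellTiter-Glo luminescence. Primary runs used MIPE at 11 points (0.78 nM-46 µM) and NPC at 8 points (0.59 nM-46 µM); follow-ups used 11 points.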

[3] = qHTS of pediatric cancer cell lines to identify multiple opportunities for drug repurposing: Confirmatory screen for TC32 cells (AID 1347118); conditions: TC32 Ewing sarcoma cells viability qHTS; series mostly up to 45.9 µM;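 further: cells exposed to compound for 48 h before the read; nearly all actives have a fitted effect of over 65% in size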
Summary of the method: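 Measured quantity: luminescence from CellTiter-Glo, reflecting metabolically active TC32 cells following 48 h of compound. Curves came straight from multi-point titrations, with 8 or 11 points in primary and 11 in confirmatory screening.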

[4] = qHTS of pediatric cancer cell lines to identify multiple opportunities for drug repurposing: Confirmatory screen for MG 63 (6-TG R) cells (AID 1347119); conditions: MG-63 (6-TG resistant) osteosarcoma viability; series mostly up to 45.9 µM; further: nearly all actives have a fitted effect of over 55% in size
Summary of the method: as §1

[5] = qHTS of pediatric cancer cell lines to identify multiple opportunities for drug repurposing: Confirmatory screen for control Hh wild type fibroblast cells (AID 1347121); conditions: viability qHTS; series mostly up to 45.9 µM; further: nearly all actives have a fitted effect of over 70% in size
Summary of the method: as §1

[6] = qHTS of pediatric cancer cell lines to identify multiple opportunities for drug repurposing: Confirmatory screen for BT-12 cells (AID 1347112); conditions: BT-12 rhabdoid tumor cells, viability; series mostly up to 45.9 µM; further: nearly all actives have a fitted effect of over 55% in size
Summary of the method: as §1

[7] = qHTS of pediatric cancer cell lines to identify multiple opportunities for drug repurposing: Confirmatory screen for DAOY cells (AID 1347114); conditions: DAOY medulloblastoma cells viability, cytotoxicity qHTS; series mostly up to 45.9 µM; further: nearly all actives have a fitted effect of over 65% in size
Summary of the method: (§2)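 Viability measured as metabolically active cells via CellTiter-Glo luminescence following 48 hours of compound exposure, 11-point dilutions in confirmatory testing. 500-1,000 cells/well plated 5 hours before dosing; controls were DMSO and 2.3 µM bortezomib.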

[8] = qHTS of pediatric cancer cell lines to identify multiple opportunities for drug repurposing: Confirmatory screen for NB-EBc1 cells (AID 1347115); conditions: NB-EBc1 neuroblastoma cells, viability (cytotoxicity); series mostly up to 45.9 µM;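 further: cells exposed to compound for 48 h before the viability read; nearly all actives have a fitted effect of over 45% in size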
Summary of the method: as §1

[9] = qHTS of pediatric cancer cell lines to identify multiple opportunities for drug repurposing: Confirmatory screen for SJ-GBM2 cells (AID 1347116); conditions: SJ-GBM2 glioblastoma cells, viability; series mostly up to 45.9 µM; further: nearly all actives have a fitted effect of over 60% in size
Summary of the method: as §2

[10] = qHTS of pediatric cancer cell lines to identify multiple opportunities for drug repurposing: Confirmatory screen for LAN-5 cells (AID 1347113); conditions: LAN-5 neuroblastoma cell viability; series mostly up to 45.9 µM; further: nearly all actives have a fitted effect of over 65% in size
Summary of the method: as §1
Potency means the concentration at half of the fitted maximal effect.

SMILES | Potency [1] | Potency [2] | Potency [3] | Potency [4] | Potency [5] | Potency [6] | Potency [7] | Potency [8] | Potency [9] | Potency [10]
C#Cc1cccc(Nc2ncnc3cc(OCCOC)c(OCCOC)cc23)c1 | 14.7 µM (active) | 5.85 µM (active) | 14.7 µM (active) | 16.5 µM (active) | inactive | – | – | – | – | –
CN1CCN(CCCN2c3ccccc3Sc3ccc(C(F)(F)F)cc32)CC1 | – | 23.3 µM (active) | – | 23.3 µM (active) | – | 23.3 µM (active) | 18.5 µM (active) | – | – | –
COc1cc2nccc(Oc3ccc(NC(=O)NC4CC4)c(Cl)c3)c2cc1C(N)=O | 26.1 µM (active) | – | 14.7 µM (active) | – | inactive | – | inactive | inactive | inactive | –
COc1ccc(-c2ccc3c(N4CCOCC4)nc(N4C[C@@H](C)O[C@@H](C)C4)nc3n2)cc1CO | – | – | – | – | – | 5.22 µM (active) | 9.27 µM (active) | – | 1.47 µM (active) | –
CS(=O)(=O)c1ccc(C(=O)Nc2ccc(Cl)c(-c3ccccn3)c2)c(Cl)c1 | – | inactive | 4.65 µM (active) | inactive | inactive | inactive | inactive | inactive | inactive | inactive
Nc1nc2ccc(OC(F)(F)F)cc2s1 | inactive | – | inactive | 18.5 µM (active) | inactive | inactive | – | inactive | inactive | –
Cn1cnc2c(F)c(Nc3ccc(Br)cc3Cl)c(C(=O)NOCCO)cc21 | inactive | – | inactive | – | inactive | inactive | – | inactive | – | inactive
CCOc1cc(N2CCC(O)CC2)ccc1Nc1ncc2c(n1)N(C)c1ccccc1C(=O)N2C | 1.17 µM (active) | 7.37 µM (active) | 0.928 µM (active) | 4.14 µM (active) | inactive | – | – | – | – | –
C[C@]1(c2nc3c(C(N)=O)cccc3[nH]2)CCCN1 | – | – | 18.5 µM (active) | inactive | inactive | – | inactive | inactive | inactive | inactive
COc1cc(Nc2ncc3c(n2)-c2ccc(Cl)cc2C(c2c(F)cccc2OC)=NC3)ccc1C(=O)O | 0.261 µM (active) | – | 0.147 µM (active) | 0.233 µM (active) | inactive | inactive | – | 20.8 µM (active) | inactive | –
CCC(C)n1ncn(-c2ccc(N3CCN(c4ccc(OC[C@H]5CO[C@](Cn6cncn6)(c6ccc(Cl)cc6Cl)O5)cc4)CC3)cc2)c1=O (some centres undefined) | 4.65 µM (active) | – | 3.29 µM (active) | inactive | inactive | – | – | inactive | inactive | inactive
Cn1cnc([N+](=O)[O-])c1Sc1ncnc2nc[nH]c12 | – | – | 1.34 µM (active) | – | inactive | inactive | – | – | – | –
OC[C@H](Cc1ccccc1)Nc1nc(Oc2ccc3c(c2)CCC3)nc2c1ncn2Cc1ccc(-c2ccccc2)cc1 | 2.33 µM (active) | inactive | – | – | inactive | inactive | – | – | inactive | –
Cc1cn[nH]c1 | inactive | inactive | inactive | – | inactive | inactive | inactive | inactive | inactive | inactive
O=C(NOC[C@H](O)CO)c1ccc(F)c(F)c1Nc1ccc(I)cc1F | inactive | – | inactive | – | inactive | – | inactive | – | inactive | –
Oc1cccc(-c2nc(N3CCOCC3)c3oc4ncccc4c3n2)c1 | 0.759 µM (active) | 0.851 µM (active) | 0.427 µM (active) | 0.135 µM (active) | – | – | – | 13.5 µM (active) | 2.93 µM (active) | 0.537 µM (active)
NC(=O)c1ccc(I)c([N+](=O)[O-])c1 | 55.1 µM (active) | inactive | 39 µM (active) | inactive | inactive | inactive | 61.8 µM (active) | inactive | inactive | inactive
Nc1nc2[nH]cc(CCc3ccc(C(=O)N[C@@H](CCC(=O)O)C(=O)O)cc3)c2c(=O)[nH]1 | 0.147 µM (active) | – | 0.465 µM (active) | – | inactive | inactive | inactive | inactive | – | inactive
CCOc1ccn(-c2ccc(F)cc2)c(=O)c1C(=O)Nc1ccc(Oc2ccnc(N)c2Cl)c(F)c1 | 9.27 µM (active) | – | 7.37 µM (active) | 10.4 µM (active) | inactive | inactive | inactive | inactive | 14.7 µM (active) | inactive
COc1ccc(-c2ccc3c(N4CCOC[C@H]4C)nc(N4CCOC[C@H]4C)nc3n2)cc1CO | 0.827 µM (active) | 0.233 µM (active) | 0.208 µM (active) | 0.0928 µM (active) | – | – | – | – | – | 0.293 µM (active)

SMILES | Potency [1] | Potency [2] | Potency [3] | Potency [4] | Potency [5] | Potency [6] | Potency [7] | Potency [8] | Potency [9] | Potency [10]
OC(CN1CCC(Cc2ccc(F)cc2)CC1)c1ccc(Cl)cc1 (centres undefined) | – | – | – | inactive | inactive | inactive | inactive | inactive | inactive | inactive
CC(C=CC1=C(C)CCCC1(C)C)=CC=CC(C)=CC(=O)O | – | inactive | 16.5 µM (active) | – | inactive | inactive | inactive | inactive | inactive | inactive
CO[C@@H]1[C@H](N(C)C(=O)c2ccccc2)C[C@H]2O[C@]1(C)n1c3ccccc3c3c4c(c5c6ccccc6n2c5c31)C(=O)NC4 | – | – | – | – | inactive | – | inactive | – | – | –
CCCS(=O)(=O)Nc1ccc(F)c(C(=O)c2c[nH]c3ncc(-c4ccc(Cl)cc4)cc23)c1F | 23.3 µM (active) | – | 18.5 µM (active) | – | inactive | inactive | – | inactive | – | –
CCN(CC)CCCC(C)Nc1ccnc2cc(Cl)ccc12 (centres undefined) | – | inactive | inactive | – | inactive | inactive | inactive | inactive | – | inactive
Cc1c(CN2CCN(C(=O)C(C)C)CC2)sc2c(N3CCOCC3)nc(-c3cnc(N)nc3)nc12 | 0.465 µM (active) | 0.737 µM (active) | 0.737 µM (active) | 0.369 µM (active) | – | – | – | – | – | 0.737 µM (active)
O=C(c1cc(Cc2n[nH]c(=O)c3ccccc23)ccc1F)N1CCN(C(=O)C2CC2)CC1 | – | – | inactive | inactive | inactive | 18.5 µM (active) | – | inactive | inactive | –
Cc1oncc1C(=O)Nc1ccc(C(F)(F)F)cc1 | 7.37 µM (active) | inactive | – | – | inactive | inactive | inactive | inactive | – | inactive
COCC(=O)NCC=Cc1ccc2ncnc(Nc3ccc(Oc4ccc(C)nc4)c(C)c3)c2c1 | – | 24 µM (active) | 26.9 µM (active) | 38 µM (active) | 42.7 µM (active) | – | 16.5 µM (active) | 30.2 µM (active) | inactive | 42.7 µM (active)
NC(N)=NC(=O)c1nc(Cl)c(N)nc1N | – | – | – | inactive | inactive | inactive | inactive | inactive | inactive | inactive
CCC(C)(C)C(=O)O[C@H]1C[C@@H](C)C=C2C=C[C@H](C)[C@H](CC[C@@H]3C[C@@H](O)CC(=O)O3)[C@H]21 | – | – | 16.5 µM (active) | 2.93 µM (active) | – | inactive | 5.85 µM (active) | inactive | – | inactive
CN(C)c1ccc(C2Nc3ccc4ccccc4c3C3=C2C(=O)CC(C)(C)C3)cc1Br (centres undefined) | 19.1 µM (active) | – | 15.1 µM (active) | 7.59 µM (active) | inactive | inactive | inactive | 42.7 µM (active) | 8.27 µM (active) | inactive
NCCCC(N)(C(=O)O)C(F)F (centres undefined) | inactive | inactive | – | inactive | inactive | inactive | inactive | inactive | inactive | inactive
COc1cccc2cc(-c3nc(C4CCC(C(=O)O)CC4)n4ncnc(N)c34)[nH]c12 (centres undefined) | inactive | inactive | inactive | – | inactive | – | – | inactive | – | –
COc1ccc(-c2oc3cc(OC)ccc3c2C(=O)c2ccc(C#N)cc2)cc1 | – | inactive | – | inactive | inactive | inactive | inactive | – | inactive | inactive
CNCc1ccc(-c2[nH]c3cc(F)cc4c3c2CCNC4=O)cc1 | 6.57 µM (active) | – | 5.85 µM (active) | – | inactive | inactive | inactive | – | inactive | inactive
Nc1nc2c(ncn2COCCO)c(=O)[nH]1 | inactive | – | inactive | inactive | inactive | inactive | inactive | inactive | inactive | inactive
O=NN(CCCl)C(=O)NCCCl | – | – | – | 20.8 µM (active) | inactive | inactive | inactive | – | inactive | inactive
Cc1c(C)c2c(c(C)c1O)CCC(C)(COc1ccc(CC3SC(=O)NC3=O)cc1)O2 (centres undefined) | inactive | inactive | inactive | – | inactive | inactive | – | inactive | inactive | inactive
